# Compound activity: PubChem BioAssay, National Center for Advancing Translational Sciences (NCATS)
# In the library only some 7.3% were active in any assay of this set; here they are far more common.
# NPC1 prom act – activators of NPC1 promoter; Huh7 NPC1 promoter luciferase reporter, 24 h; Potency, µM (titrated, usually from 9.22 µM), without a hit: at the top dose activation, most hits filed as activators; 320,000 tested, 2.4% active; further: % of control where 0% means no effect; nearly all actives have a fitted effect of over 60% in size
#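 Quantitative HTS used a cell-based reporter: Huh7 cells stably bearing the NPC1 promoter upstream of luciferase were treated with compounds for 24 h, and promoter activation was read as luminescence.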
# SMN2 splice up – increases expression of the SMN2 splice variant | HEK293 SMN2-luciferase splicing reporter, luminescence, 30-36 h | Potency, µM (series often up to 46.1 µM), inactives show top-dose activity change, positive = activation, actives largely listed as activators | 210,000 tested, 2.8% active | AID 1458; further: % of control where 0% means no effect; nearly all actives have a fitted effect of over 55% in size
#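 HEK293 cells carry an SMN2 minigene-luciferase reporter in which exon 7 inclusion puts luciferase in frame. Cells were seeded at 2000 cells/well, attached for 10-12 hours, then exposed to compounds for 30-36 hours at 37C before ONE-Glo luminescence.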
# ELG1 genotoxic – inducers of genotoxicity in HEK293T ELG1-luciferase cells; HEK293T ELG1-luciferase reporter, luminescence, 16 h; AID 504466; Potency, µM (series often up to 46 µM), inactives show top-dose activity change, positive = activation, usual class: activators; 330,000 tested, 1.3% active; further: % of control where 0% means no effect; nearly all actives have a fitted effect of over 60% in size
#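 ELG1-luciferase HEK293T cells, 2,000/well; compound pinned in; 16 hr, 37 °C, 5% CO2; ONE-Glo, 30 min RT; luminescence on CCD imager.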
# FLuc counter – counter-screen for miR-21 project: firefly luciferase inhibitors or activators | P08659 | purified FLuc, Km substrates, luminescence inhibition | Potency, µM (doses to about 57.5 µM), without a hit: at the top dose activity change, negative = inhibition, most hits filed as inhibitors | 360,000 tested, 6.9% active;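 further: plate controls were vehicle for no effect and reference inhibitor for full effect; nearly all actives have a fitted effect of over 55% in size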
# Target sequence (P08659 whole entry, looked up): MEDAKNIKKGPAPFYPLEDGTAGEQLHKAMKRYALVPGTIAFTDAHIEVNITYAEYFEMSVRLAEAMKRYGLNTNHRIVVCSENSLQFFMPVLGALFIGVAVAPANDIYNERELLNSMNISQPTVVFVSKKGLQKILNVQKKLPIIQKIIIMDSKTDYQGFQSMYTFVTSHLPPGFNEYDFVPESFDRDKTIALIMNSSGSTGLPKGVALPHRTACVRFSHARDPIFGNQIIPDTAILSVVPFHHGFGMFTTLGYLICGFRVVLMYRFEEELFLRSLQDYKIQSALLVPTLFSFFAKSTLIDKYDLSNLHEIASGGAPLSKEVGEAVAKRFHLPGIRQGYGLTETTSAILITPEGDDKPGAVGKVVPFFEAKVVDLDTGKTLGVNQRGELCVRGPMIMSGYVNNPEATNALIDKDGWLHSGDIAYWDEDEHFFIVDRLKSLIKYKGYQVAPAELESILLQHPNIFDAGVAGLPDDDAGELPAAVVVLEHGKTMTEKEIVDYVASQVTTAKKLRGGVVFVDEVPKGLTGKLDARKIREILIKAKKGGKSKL
#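 Purified P. pyralis luciferase (10nM final) with 10uM D-luciferin and 10uM ATP (Km levels) in 50mM Tris acetate pH 7.5, 10mM Mg acetate, 0.01% Tween-20, 0.05% BSA; qHTS 6-point titration, ~60 µM downward; luminescence read.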
# Rab9 promoter act – activators of Rab9 promoter; Huh7 Rab9 promoter-luciferase reporter, luminescence, 24 h; Potency, µM (doses to about 9.22 µM), for the others: at the top dose activation, negative = inhibition, actives largely listed as activators; 320,000 tested, 2.8% active; AID 485297; further: % of control where 0% means no effect; nearly all actives have a fitted effect of over 60% in size
#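 Luciferase signal after 10 min detection reagent at ambient indicates Rab9 promoter upregulation; stably transfected Huh7 cells were treated 24 h with compound in DMSO at 37 °C, 5% CO2.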
# KinaseGlo FLuc – Kinase-Glo luciferase inhibition (counter-screen) | Potency, µM (highest dose often 38.3 µM), without a hit: top-dose activity change, negative = inhibition, actives largely listed as inhibitors | 200,000 tested, 0.28% active | Q27757 | AID 1379 | Kinase-Glo luciferase, ATP luminescence, 8 min; further: on the % scale 0 is the no-effect control and ±100 the full control effect; nearly all actives have a fitted effect of over 60% in size
#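 Recombinant Kinase-Glo luciferase, 10 uM ATP (linear range), luciferin; imidazole pH 7.2 / KCl / MgCl2 / Tween / BSA buffer; 8 min RT; luminescence.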
# * = called active by the depositor; ? = inconclusive; . = not tested or not shown; [ ] = another dose, or the depositor's remark. The call rests on the fitted dose curve; in most records, active means well fitted curve in the direction sought with a large enough effect; inconclusive means small, poorly fitted or top-dose-only effect, or another doubt; inactive means no such curve, though single readings can be large; an effect the other way counts as inactive or inconclusive. Potency means the concentration at half of the fitted maximal effect.
SMILES,NPC1 prom act,SMN2 splice up,ELG1 genotoxic,FLuc counter,Rab9 promoter act,KinaseGlo FLuc
CC(C)c1ccc(CNc2ccc3c(c2)ncn3C)cc1,3.2µM*,.,10%,15µM*,3.5µM*,.
CS(=O)(=O)N1CCN(c2nc(-c3ccccc3)cs2)CC1,14%,9%,?,?,0%,-2%
CCOC(=O)CC(=O)CSc1nc2ccc(C)cc2cc1C#N,2%,25µM*,16µM*,-21%[2.3 µM],1%,-3%
CCCOc1cccc(/C=N/NC(=O)c2csc(C)c2C)c1,22%,-25%,6%,4.8µM*,10%,-1%
CCOc1ccc(CCNC(=O)c2ccc3c(c2)N(Cc2ccccc2)C(=O)c2ccccc2S3=O)cc1OCC (stereo not given),.,-5%,.,-2%,.,.
COc1ccc(NC(=O)Cn2c(=O)n(CCc3ccccc3)c(=O)c3c4c(sc32)CCCC4)cc1,.,-5%,.,-1%,.,.
CCOC(=O)c1sc(NC(=O)c2ccc(C)s2)cc1C,?,22µM*,18%,0.85µM*,1.1µM*,-8%
CSc1ccc(C2c3[nH]c4ccccc4c3CCN2C(=O)c2cc(C)n(C)n2)cc1 (stereo not given),9%,?,?,17µM*,?,1%
Cn1cc(Br)c(C(=O)NNC(=O)Cc2ccc(Cl)cc2)n1,-2%,.,-2%,0%,10%,.
CCOc1ccc(-c2noc(-c3ccncc3)n2)cc1OCC,-1%,14%,17%,2%,1%,-3%
O=C(Nc1nc2c(F)cccc2s1)c1ccc2c(c1)OCCO2,.,.,.,0.54µM*,.,.
O=C(Nc1cccc2ccccc12)N1CCOCC1,1%,-4%,1%,-2%,1%,2%
COc1ccc(N2CCN(C(CNC(=O)CC(C)C)c3ccc4c(c3)OCO4)CC2)cc1 (stereo not given),.,.,.,5%,.,.
O=C(Nc1nnc2n1CCS2)c1ccccc1,.,.,.,1%,.,.
CCC(C)NC(=O)Cn1c(=O)n(Cc2ccc(C(=O)NCc3ccc(C)cc3)cc2)c(=O)c2ccccc21 (stereo not given),.,7%,.,5%,.,.
Cc1ccc(NC(=O)N2CCc3ccccc3C2)cc1,2.8µM*,11µM*,8.2µM*,12µM*,3.5µM*,-2%
CCC(C)C(NC(=O)c1ccccc1NC(=O)c1ccccc1)C(=O)O (stereo not given),-2%,.,-2%,3%,0%,.
O=C(NCc1ccc(F)cc1)c1cc2ccccc2o1,5%,.,4%,-12%,9%,.
O=C(CSc1nnc(-c2cccs2)o1)OCc1ccccc1,0%,7%,-3%,-3%,-1%,2%
C/C(=N\NC(=O)c1ccn(C)n1)c1cccc(NC(=O)c2ccncc2)c1,0%,-5%,-1%,15µM*,-5%,1%
c1ccc(NCc2nc(-c3ccccc3)no2)cc1,?,?,23µM*,17µM*,?,-5%
COC(=O)c1c(Oc2ccc(C(C)=O)cc2)nnc(-c2ccccc2)c1-c1ccccc1,.,100%,.,-15%,.,.
CSCCC(NC(=O)c1ccc([N+](=O)[O-])cc1Cl)C(=O)OCC(=O)NCCCc1ccccc1 (stereo not given),-1%,0%,-1%,?,-4%,-2%
O=C(Cn1c(-c2cccs2)cc2cc(F)ccc21)NCCc1ccc(Cl)cc1,.,-4%,.,0%,.,.
Fc1ccc(-c2nnc(-c3ccc(Cl)cc3Cl)o2)cc1,0.22µM*,1µM*,1.6µM*,0.48µM*,0.32µM*,-14%
SMILES,NPC1 prom act,SMN2 splice up,ELG1 genotoxic,FLuc counter,Rab9 promoter act,KinaseGlo FLuc
Nc1ncnc2c1ncn2[C@H]1O[C@@H](CO)[C@@H](O)[C@H]1N,.,-8%[9.22 µM],.,.,.,-3%[7.66 µM]
CCc1ccc(CN(Cc2cn[nH]c2-c2ccc(OC)cc2)C(=O)Nc2ccc(Br)cc2)cc1,.,.,.,-11%,.,.
CC(c1ccco1)N(C(=O)COc1ccc(Cl)cc1)c1ccccn1 (stereo not given),12%,?,8.9µM*,21µM*,24%,-6%
CC(=O)Nc1nc2ccc(Br)cc2s1,3.2µM*,8%,?,17µM*,2.8µM*,-4%
O=C(NCCC1=CCCCC1)c1ccc(F)cc1,0.4µM*,7.1µM*,?,2.1µM*,0.45µM*,-3%
N/C(=N\OC(=O)c1cc(Br)ccc1Cl)c1cccnc1,?,19%,12%,21µM*,?,-2%
Cc1cc(C(=O)COc2cccnc2[N+](=O)[O-])c(C)n1-c1ccccc1,3%,-43%,7%,2.7µM*,-3%,-4%
CCC(=O)N1c2ccccc2CC1C(=O)NCCc1ccc(OC)c(OC)c1 (stereo not given),.,.,.,-5%,.,.
Cc1nc(-c2nc(-c3c(C(=O)NN)noc3C)cs2)cs1,24%,?,0%,17µM*,?,0%
Cc1cc(C)cc(Nc2cc(C(=O)NC3CCC(C)CC3)c3ccccc3n2)c1 (stereo not given),.,27%,.,-8%,.,.
COc1cccc(C(=O)Nc2ccc3c(c2)OCO3)c1OC,1.4µM*,.,?,9.5µM*,1.6µM*,.
Oc1ccc(-c2nccc(-c3cccs3)n2)cc1,?,?,?,8.5µM*,22%,1%
O=C(Nc1ccccc1C(=O)N/N=C/c1ccccc1)c1ccco1,?,.,-3%,2.7µM*,28%,.
O=C1CC(c2ccccc2)Sc2ccccc2N1Cc1ccc(F)cc1 (stereo not given),.,?,.,-18%,.,.
COc1cc(C)ccc1OCCn1c(-c2ccc(Cl)cc2)nc2ccccc2c1=O,.,3%,.,-3%,.,.
O=C(N/N=C\c1c[nH]c2ccccc12)c1ccc(O)cc1,22%,.,12%,15µM*,17%,.
Cc1ccc(-n2ncc(C(=O)NC3CCN(Cc4ccccc4)CC3)c2C2CCN(C(=O)OC(C)(C)C)CC2)cc1C,.,.,.,-4%,.,.
COC(=O)c1ccc(CSc2c(C(C)C)cnc3c2c(=O)n(C)c(=O)n3C)cc1,.,.,.,4%,.,.
Fc1ccc(NCc2ccccc2-c2nnc(-c3ccccc3Cl)o2)cc1,.,6%,.,6µM*,.,.
Nc1nnc(/C=C/c2ccccc2Cl)s1,?,.,?,6.7µM*,3.5µM*,.
COc1cccc(C(=O)/C=C/Nc2ccc(S(=O)(=O)Nc3onc(C)c3C)cc2)c1,0%,14%,13%,15µM*,12%,0%
Clc1ccc(-c2nc(-c3cnccn3)no2)cc1,0.56µM*,.,?,2.4µM*,0.71µM*,.
CCOc1ccc2oc(C(=O)NCC3CCCO3)c(C)c2c1 (stereo not given),?,.,?,15µM*,2.8µM*,.
